Data taken from PubChem BioAssay (NCATS).
Inconclusive results are not listed. Unmarked numbers belong to inactive results. Active and inactive are the calls of the source. The call rests on the fitted dose curve; in most records, active means well fitted cell-killing curve with a large enough effect; inconclusive means small, poorly fitted or top-dose-only effect, or effect the other way; inactive means no such curve, though single readings can be large or run the other way.
Potency means the concentration at half of the fitted maximal effect.

Assay: Quantitative High-Throughput drug screen in 47 multiple myeloma cell lines against the NCATS MIPE library collection: MM1R_ATCC cell viability assay (AID 1918981); further: nearly all actives have a fitted effect of over 35% in size
Details: MM1R multiple myeloma cells, CellTiter-Glo viability, 48 h; series mostly up to 45.8 µM; viability (% of control): at the top concentration
From the text: PI: Beverly A. Mock Ph.D.
Laboratory of Cancer Biology and Genetics,
Center for Cancer Research, National Cancer Institute,
National Institute of Health, Bethesda, Maryland
Drug resistance and disease progression are common in multiple myeloma (MM) patients, underscoring the need for new therapeutic combinations. […] We hypothesized that effective combinations would reduce MYC expression and enhance p16 activity. […] These preclinical data identify potentially useful drug combinations for evaluation in drug-resistant MM and reveal potential mechanisms of combined drug sensitivity.
Described herein is the primary MIPE qHTS used to cherrypick compounds. Validated compounds were then further tested for potential synergistic activiy.
[1] Peat TJ, Gaikwad SM, Dubois W, Gyabaah-Kessie N, Zhang S, Gorjifard S, Phyo Z, Andres M, Hughitt VK, Simpson RM, Miller MA, Girvin AT, Taylor A, Williams D, D'Antonio N, Zhang Y, Rajagopalan A, Flietner E, Wilson K, Zhang X, Shinn P, Klumpp-Thomas C, McKnight C, Itkin Z, Chen L, Kazandijian D, Zhang J, Michalowski AM, Simmons JK, Keats J, Thomas CJ, Mock BA. Drug combinations identified by high-throughput screening promote cell cycle transition and upregulate Smad pathways in myeloma. Cancer Lett. 2023 Aug 1;568:216284. doi: 10.1016/j.canlet.2023.216284. Epub 2023 Jun 24. PMID: 37356470; PMCID: PMC10408729.
SEQUENCE No. (e.g., 1, 2, 3, etc.); […] (e.g., Cells, Incubation, Reagent, etc.); VALUE and DESCRIPTION.
1; Cells; 5 uL; white, solid bottom 1536-well Greiner assay plate.
2; Compounds; 23 nL; Kalypsis pin tool (Wako USA) equipped with a 1536-well pin head to transfer to the assay plates.
3; Incubation; 48 hours; 37C incubation.
4; Reagent;5uL; CellTiter Glo (Promega).
5; Detector; 425V; Luminescence; Viewlux PerkinElmer.
NOTES (numbers refer to Sequence numbers above)
1. The cell-based screening methods employed in this study were like those previously published. Briefly, the corresponding myeloma cell lines were screened in 1,536-well plates with 500 cells, 5-uL per well for inhibition of cell viability (assessed by measuring ATP levels with CellTiterGlo).
2. NCATS MIPE 4.0 library of approved and investigational drugs were added using the Kalypsis pin tool. Wells treated with DMSO only for 100% viability and media only for 0% viability were used as controls.
3. The assay plates were covered and incubated for 48 hours in a 37C, 5% CO2 incubator with controlled humidity.
4. After 48 hours, CellTilter-GloTM luminescent substrate mix (Promega) reagent was added to the assay plate and plates we incubated for 5 min at room temperature.
5. Signal was measured as median relative luminescence units on a ViewLux (PerkinElmer) multiplate reader.
[1] Heske CM, Davis MI, Baumgart JT, Wilson K, Gormally MV, Chen L, Zhang X, Ceribelli M, Duveau DY, Guha R, Ferrer M, Arnaldez FI, Ji J, Tran HL, Zhang Y, Mendoza A, Helman LJ, Thomas CJ. Matrix Screen Identifies Synergistic Combination of PARP Inhibitors and Nicotinamide Phosphoribosyltransferase (NAMPT) Inhibitors in Ewing Sarcoma. Clin Cancer Res. 2017 Dec 1;23(23):7301-7311. doi: 10.1158/1078-0432.CCR-17-1121. Epub 2017 Sep 12. PMID: 28899971; PMCID: PMC6636827.
In the case of `Nc1ncnc2c1c(-c1cccc(OCc3ccccc3)c1)cn2C1CC(CN2CCC2)C1` (stereo not given), the Potency was 4.69 µM (active). In the case of `O=C(O)C1=CO[C@@H](O[C@@H]2O[C@H](CO)[C@H](O)[C@H](O)[C@H]2O)[C@@H]2C(CO)=CC[C@H]12`, the “viability (% of control)” value was 112%. In the case of `C[C@@H]1C[C@H]2[C@@H]3CCC4=CC(=O)C=C[C@]4(C)[C@@]3(F)[C@@H](O)C[C@]2(C)[C@@]1(O)C(=O)CO`, the “viability (% of control)” value was 123%. With `COc1c(C)c2c(c(O)c1CC=C(C)CCC(=O)OCCN1CCOCC1)C(=O)OC2` the Potency was 11.8 µM (active). In the case of `COC1CCC(C(=O)c2ccc3nc4c(cc3c2)CCCO4)CC1` (stereo not given), the Potency was 18.7 µM (active). For `CCn1c(-c2nonc2N)nc2cncc(CNC3CCNCC3)c21`, the Potency was 16.6 µM (active). In the case of `O=c1cc(-c2ccc(O)c(O)c2)oc2cc(O)cc(O)c12`, the “viability (% of control)” value was 137%. For `Clc1ccc(C2(c3ccc(-c4cn[nH]c4)cc3)CCNCC2)cc1`, the Potency was 10.5 µM (active). With `C[C@H]1O[C@@H](n2cc(F)c(=O)[nH]c2=O)[C@H](O)[C@H]1O` the Potency was 14.8 µM (active). In the case of `CC1=C(C(=O)Nc2cc3cn[nH]c3cc2F)C(c2ccc(C(F)(F)F)cc2)CC(=O)N1` (stereo not given), the “viability (% of control)” value was 146%. In the case of `CCCCCOC(=O)Nc1nc(=O)n([C@@H]2O[C@H](C)[C@@H](O)C2O)cc1F` (stereo not given in full), the “viability (% of control)” value was 101%. With `CN1CC(=O)N2C(Cc3c([nH]c4ccccc34)[C@H]2c2ccc3c(c2)OCO3)C1=O` (stereo not given in full) the “viability (% of control)” value was 101%. In the case of `Cc1nc(C(=O)NCC(=O)O)c(O)c2ccc(Oc3ccccc3)cc12`, the “viability (% of control)” value was 113%. In the case of `CC(=O)NCCC(=O)N[C@@H](CCC(N)=O)C(=O)N[C@@H](CO)C(=O)N[C@@H](CCC(N)=O)C(=O)N[C@@H](CCC(N)=O)C(=O)N[C@H](C(=O)N[C@@H](Cc1ccccc1)C(=O)N[C@]1(C)CCCCCCC=CCCC[C@@](C)(C(=O)N[C@@H](CCC(N)=O)C(=O)N[C@@H](CC(N)=O)C(N)=O)NC(=O)[C@H](CC(C)C)NC(=O)[C@H](CC(C)C)NC(=O)[C@@H](CCCNC(=N)N)NC(=O)[C@H](Cc2c[nH]c3ccccc23)NC(=O)[C@H](CC(C)C)NC(=O)[C@H](CC(N)=O)NC1=O)[C@H](C)O`, the Potency was 26.4 µM (active). For `NC(=O)c1ccc(N(C(N)=O)c2c(F)cccc2F)nc1-c1ccc(F)cc1F`, the “viability (% of control)” value was 116%. With `Fc1ccc(CNc2ncnc3ccc(F)cc23)cc1` the Potency was 10.5 µM (active). In the case of `CC(NCCc1ccc(O)cc1)C(O)c1ccc(O)cc1` (stereo not given), the Potency was 4.18 µM (active). With `CN(C)c1nc(Cc2ccc(NC(=O)c3ccc(C(F)(F)F)cc3)cc2)nc(N(C)C)c1CC(=O)O` the Potency was 9.35 µM (active). With `O=c1[nH]c(=O)n([C@H]2C[C@@H](O)[C@@H](CO)O2)cc1C(F)(F)F` the Potency was 7.43 µM (active). In the case of `CCCCC(C)(C)[C@H](O)C=C[C@H]1[C@H](O)CC(=O)[C@H]1CC=CCCCC(=O)O`, the Potency was 18.7 µM (active). In the case of `CN(C)CCCNC(=O)c1ccc(-c2cc(O)c3ncccc3c2)cc1`, the Potency was 20.9 µM (active). In the case of `CC1(C)[C@H]2CC[C@]3(C)[C@@H](C(=O)C=C4[C@@H]5C[C@@](C)(C(=O)O)CC[C@]5(C)CC[C@]43C)[C@@]2(C)CC[C@@H]1O`, the “viability (% of control)” value was 96.2%. For `N[C@@H](CC(=O)N1CCn2c(nnc2C(F)(F)F)C1)Cc1cc(F)c(F)cc1F`, the “viability (% of control)” value was 122%. For `Cc1csc(-c2nnc(Nc3ccc(Oc4ncccc4-c4ccnc(N)n4)cc3)c3ccccc23)c1`, the Potency was 20.9 µM (active). With `CON(C)C(=O)N1N=C(c2cc(F)ccc2F)S[C@]1(CCCN)c1ccccc1` the “viability (% of control)” value was 52.1%. For `CN(C(Cc1ccc(OS(=O)(=O)c2cccc3cnccc23)cc1)C(=O)N1CCN(c2ccccc2)CC1)S(=O)(=O)c1cccc2cnccc12` (stereo not given), the Potency was 16.6 µM (active). With `Cc1ccc(C2=Nc3ccc(Cl)cc3OC2)cc1` the “viability (% of control)” value was 100%. For `O=C(O)C1=NC(C(=O)O)CC(C=CN2c3cc(O)c(OC4OC(CO)C(O)C(O)C4O)cc3CC2C(=O)O)=C1` (stereo not given), the “viability (% of control)” value was 120%. With `C=C[C@@H]1CN2CCC1C[C@@H]2C(O)c1ccnc2ccc(OC)cc12` (stereo not given in full) the Potency was 18.7 µM (active). For `O=C(c1ccc(C=Cc2n[nH]c3ccccc23)cc1)N1CCNCC1`, the Potency was 13.2 µM (active). With `CCN(CC)CCCCNc1nc2cc(Cl)c(Cl)cc2nc1-c1ccc(-c2cccs2)s1` the Potency was 9.35 µM (active). In the case of `COc1cc2c(cc1OC)CC(=O)N(CCCN(C)C[C@H]1Cc3cc(OC)c(OC)cc31)CC2`, the Potency was 11.8 µM (active). With `O=C(Nc1cccc(C(F)(F)F)c1)Nc1cc(S(=O)(=O)NC2CC2)ccc1-c1ccsc1` the Potency was 20.9 µM (active). For `COc1cc(Cl)cn2c(-c3cccc(NC4CNC4)n3)cnc12`, the Potency was 16.6 µM (active). In the case of `CC(C)(F)C[C@H](N[C@@H](c1ccc(-c2ccc(S(C)(=O)=O)cc2)cc1)C(F)(F)F)C(=O)NC1(C#N)CC1`, the “viability (% of control)” value was 101%. With `COc1cc(F)c(C(C)C)cc1-c1ccc(C(F)(F)F)cc1CN1C(=O)O[C@H](c2cc(C(F)(F)F)cc(C(F)(F)F)c2)[C@@H]1C` the Potency was 0.296 µM (active). For `COc1cc2nc(-c3cc(F)ccc3O)nc(N[C@@H]3CNC[C@@H]3C(C)(C)O)c2cc1OC`, the Potency was 9.35 µM (active). With `Cc1nc2c([nH]1)CCN(C(=O)c1ccc(NC(=O)c3ccccc3-c3ccccc3)cc1)c1ccccc1-2` the “viability (% of control)” value was 99.9%. With `CC[C@H]1OC(=O)[C@H](C)[C@@H](O[C@H]2C[C@@](C)(OC)[C@@H](O)[C@H](C)O2)[C@H](C)[C@@H](O[C@@H]2O[C@H](C)C[C@H](N(C)C)[C@H]2O)[C@](C)(O)C[C@H](C)C(=NOCOCCOC)[C@H](C)[C@@H](O)[C@]1(C)O` the “viability (% of control)” value was 99.5%. For `CN[C@@H]1[C@@H](O)[C@@H](O[C@@H]2[C@@H](O)[C@H](O[C@H]3O[C@H](CN)[C@@H](O)[C@H](O)[C@@H]3O)[C@@H](N)C[C@@H]2NC(=O)[C@@H](O)CN)OC[C@]1(C)O`, the “viability (% of control)” value was 129%.
